Inconclusive results are not listed. A call without a number means that no potency is given here. Activity calls are given as the source filed them. Unless noted, the call rests on the fitted dose curve; in most records, active means well fitted curve in the direction sought with a large enough effect; inconclusive means small, poorly fitted or top-dose-only effect, or another doubt; inactive means no such curve, though single readings can be large; an effect the other way counts as inactive or inconclusive.
Tests used:
[1] = biological target: Cytochrome P450 1A2 (Homo sapiens) (UniProt P05177); assay: p450-cyp1a2 (AID 410; calls by dose curve; further: potency means the concentration at half of the fitted maximal effect)
Cytochrome P450 1A2 (Homo sapiens), sequence (P05177 whole entry, looked up): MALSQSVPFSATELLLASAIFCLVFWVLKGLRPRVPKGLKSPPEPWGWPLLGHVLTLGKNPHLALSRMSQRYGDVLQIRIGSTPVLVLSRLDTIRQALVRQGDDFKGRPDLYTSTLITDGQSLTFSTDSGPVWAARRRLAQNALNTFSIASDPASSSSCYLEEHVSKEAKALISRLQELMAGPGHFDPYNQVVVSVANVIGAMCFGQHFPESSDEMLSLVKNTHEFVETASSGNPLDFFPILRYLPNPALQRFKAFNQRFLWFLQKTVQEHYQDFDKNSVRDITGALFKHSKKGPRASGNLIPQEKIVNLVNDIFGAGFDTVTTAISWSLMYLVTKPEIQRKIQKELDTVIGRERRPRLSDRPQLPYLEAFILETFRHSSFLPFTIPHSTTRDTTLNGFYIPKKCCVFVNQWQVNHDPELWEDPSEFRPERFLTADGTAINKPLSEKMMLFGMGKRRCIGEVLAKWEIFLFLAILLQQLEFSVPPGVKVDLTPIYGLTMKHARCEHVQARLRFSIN
Method in brief: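 Luminescent demethylation readout: Luciferin-ME (100uM, equal to Km) turned over by 20nM CYP1A2 for 60 min at room temperature after NADPH regeneration addition, following 10 min compound preincubation. Normalization used 57 uM furafylline as full inhibition.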

[2] = biological target: Mitogen-activated protein kinase 10 (Mus musculus) (UniProt Q61831); assay: JNK3 AlphaScreen Assay (AID 530; active means well fitted curve in either direction with a large enough effect, not every such curve was filed as active;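 further: kinase came from lysate of stimulated human HepG2 cells; signal reports phosphorylation of biotinylated GST-cJun 1-79 at Ser73 with 10 µM ATP; series mostly up to about 57 µM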)
Method in brief: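 qHTS titrations with 15 min compound pre-incubation before adding ATP (10 uM final). Read-out: AlphaScreen of Ser73-phosphorylated biotin-GST-cJun using HepG2 lysate JNK3 activated by IL-1β and TNFα.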

[3] = biological target: Cytochrome P450 2C9 (Homo sapiens) (UniProt P11712); assay: qHTS Assay for Inhibitors and Substrates of Cytochrome P450 2C9 (AID 883); further: potency means the concentration at half of the fitted maximal effect; nearly all actives have a fitted effect of over 60% in size
Cytochrome P450 2C9 (Homo sapiens), sequence (P11712 whole entry, looked up): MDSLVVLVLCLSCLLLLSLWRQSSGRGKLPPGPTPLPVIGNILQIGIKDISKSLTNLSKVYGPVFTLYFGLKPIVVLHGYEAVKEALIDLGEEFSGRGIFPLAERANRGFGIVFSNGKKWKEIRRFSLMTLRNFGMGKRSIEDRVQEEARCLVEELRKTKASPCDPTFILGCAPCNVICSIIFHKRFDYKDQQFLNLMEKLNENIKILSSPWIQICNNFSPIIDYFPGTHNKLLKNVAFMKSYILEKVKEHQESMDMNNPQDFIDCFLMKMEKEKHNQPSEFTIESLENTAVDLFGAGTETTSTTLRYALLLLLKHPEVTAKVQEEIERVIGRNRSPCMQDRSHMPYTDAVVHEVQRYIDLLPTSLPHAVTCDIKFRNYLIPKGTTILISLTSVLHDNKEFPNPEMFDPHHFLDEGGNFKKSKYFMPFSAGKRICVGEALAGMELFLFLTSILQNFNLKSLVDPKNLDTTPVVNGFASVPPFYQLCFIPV
Method in brief: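 Inhibition of CYP2C9 is scored as loss of luminescence, with 57uM sulphaphenazole defining 100% inhibition. Substrate Luciferin-H is used at 100uM, equal to its KM; enzyme at 10nM in 25mM KPO4, 60 min at 37C with NADPH regeneration.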

[4] = biological target: Cytochrome P450 3A4 (Homo sapiens) (UniProt P08684); assay: qHTS Assay for Activators of Cytochrome P450 3A4 (AID 885); further: nearly all actives have a fitted effect of over 65% in size
Cytochrome P450 3A4 (Homo sapiens), sequence (P08684 whole entry, looked up): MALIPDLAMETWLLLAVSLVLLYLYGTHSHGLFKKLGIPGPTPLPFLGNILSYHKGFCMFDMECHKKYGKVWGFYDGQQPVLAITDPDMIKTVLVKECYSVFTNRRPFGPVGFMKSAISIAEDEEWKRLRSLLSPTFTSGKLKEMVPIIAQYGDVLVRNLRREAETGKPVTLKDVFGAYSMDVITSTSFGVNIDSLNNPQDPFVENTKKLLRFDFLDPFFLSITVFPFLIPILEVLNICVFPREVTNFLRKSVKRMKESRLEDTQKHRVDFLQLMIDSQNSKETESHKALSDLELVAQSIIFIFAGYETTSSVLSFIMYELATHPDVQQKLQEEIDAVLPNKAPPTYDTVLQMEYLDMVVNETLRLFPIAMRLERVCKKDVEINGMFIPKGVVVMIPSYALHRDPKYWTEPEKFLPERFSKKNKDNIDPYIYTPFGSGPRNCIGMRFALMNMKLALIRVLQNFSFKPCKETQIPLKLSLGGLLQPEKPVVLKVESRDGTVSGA
Method in brief: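 Human CYP3A4 dealkylates Luciferin-PPXE to luciferin, which luciferase detection converts to light. Substrate was at its KM (25uM), buffer 200mM KPO4, reaction 60 min at RT.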

[5] = biological target: Cytochrome P450 2C19 (Homo sapiens) (UniProt P33261); assay: qHTS Assay for Inhibitors and Substrates of Cytochrome P450 2C19 (AID 899); further: nearly all actives have a fitted effect of over 60% in size; further: potency means the concentration at half of the fitted maximal effect
Cytochrome P450 2C19 (Homo sapiens), sequence (P33261 whole entry, looked up): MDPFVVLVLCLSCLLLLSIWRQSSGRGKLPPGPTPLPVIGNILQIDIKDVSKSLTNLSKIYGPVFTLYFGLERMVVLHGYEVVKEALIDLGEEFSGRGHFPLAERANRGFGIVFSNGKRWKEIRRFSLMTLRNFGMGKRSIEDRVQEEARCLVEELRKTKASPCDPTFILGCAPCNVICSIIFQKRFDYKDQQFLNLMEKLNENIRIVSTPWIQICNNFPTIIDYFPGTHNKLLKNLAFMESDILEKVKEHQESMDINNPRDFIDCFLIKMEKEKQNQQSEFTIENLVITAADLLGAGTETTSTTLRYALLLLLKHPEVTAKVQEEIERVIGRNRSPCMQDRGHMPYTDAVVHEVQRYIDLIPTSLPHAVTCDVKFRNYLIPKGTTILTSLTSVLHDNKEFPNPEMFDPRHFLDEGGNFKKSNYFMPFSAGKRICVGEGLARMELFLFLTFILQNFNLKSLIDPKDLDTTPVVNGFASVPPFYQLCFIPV
Method in brief: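 5nM enzyme + 10uM Luciferin-H EGE (=KM), 50mM KPO4; cpd pin-transferred, 10 min 37C; NADPH regen, 60 min 37C; stopped w/ luciferin detection reagent, 20 min; luminescence. Normalized to 57uM ketoconazole (AC100).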

[6] = biological target: Cytochrome P450 3A4 (Homo sapiens) (UniProt P08684); assay: qHTS Assay for Inhibitors and Substrates of Cytochrome P450 3A4 (AID 884); further: potency means the concentration at half of the fitted maximal effect; nearly all actives have a fitted effect of over 50% in size
Method in brief: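 Luminescent readout of luciferin produced by CYP3A4 (20 nM) dealkylation of Luciferin-PPXE, 25 uM (its KM). NADPH-driven reaction ran 60 min at RT after 10 min compound preincubation; data scaled to 57 uM ketoconazole as 100% inhibition.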

[7] = biological target: Cytochrome P450 2D6 (Homo sapiens) (UniProt P10635); assay: qHTS Assay for Inhibitors and Substrates of Cytochrome P450 2D6 (AID 891); further: potency means the concentration at half of the fitted maximal effect; nearly all actives have a fitted effect of over 60% in size
Cytochrome P450 2D6 (Homo sapiens), sequence (P10635 whole entry, looked up): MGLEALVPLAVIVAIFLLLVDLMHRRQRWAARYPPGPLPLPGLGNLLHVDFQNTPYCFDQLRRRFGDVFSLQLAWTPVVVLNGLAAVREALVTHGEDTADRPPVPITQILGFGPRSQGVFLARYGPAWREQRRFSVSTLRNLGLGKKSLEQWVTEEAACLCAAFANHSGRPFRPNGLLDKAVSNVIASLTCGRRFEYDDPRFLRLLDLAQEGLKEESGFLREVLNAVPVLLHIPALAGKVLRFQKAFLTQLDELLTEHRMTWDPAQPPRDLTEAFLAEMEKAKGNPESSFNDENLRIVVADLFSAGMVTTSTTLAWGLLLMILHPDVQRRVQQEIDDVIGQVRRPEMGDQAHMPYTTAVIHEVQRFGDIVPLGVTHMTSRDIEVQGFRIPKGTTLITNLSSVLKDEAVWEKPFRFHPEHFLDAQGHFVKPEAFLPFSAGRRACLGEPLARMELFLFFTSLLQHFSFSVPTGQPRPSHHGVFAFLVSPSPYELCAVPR
Method in brief: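 Luminescent read-out of luciferin formed by 5 nM human CYP2D6 demethylating 30 uM Luciferin-ME EGE (Km level) over 60 min at room temperature after NADPH regeneration addition. Data normalized to full inhibition by 1.43 uM quinidine.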

[8] = biological target: 3',5'-cyclic-AMP phosphodiesterase 4B (Homo sapiens) (UniProt Q07343); assay: qHTS Assay for Inhibitors of PDE-IV (AID 607; active means well fitted activation curve with a large enough effect in the main read-out, with a control signal flat, not every such curve was filed as active)
3',5'-cyclic-AMP phosphodiesterase 4B (Homo sapiens), sequence (Q07343 whole entry, looked up): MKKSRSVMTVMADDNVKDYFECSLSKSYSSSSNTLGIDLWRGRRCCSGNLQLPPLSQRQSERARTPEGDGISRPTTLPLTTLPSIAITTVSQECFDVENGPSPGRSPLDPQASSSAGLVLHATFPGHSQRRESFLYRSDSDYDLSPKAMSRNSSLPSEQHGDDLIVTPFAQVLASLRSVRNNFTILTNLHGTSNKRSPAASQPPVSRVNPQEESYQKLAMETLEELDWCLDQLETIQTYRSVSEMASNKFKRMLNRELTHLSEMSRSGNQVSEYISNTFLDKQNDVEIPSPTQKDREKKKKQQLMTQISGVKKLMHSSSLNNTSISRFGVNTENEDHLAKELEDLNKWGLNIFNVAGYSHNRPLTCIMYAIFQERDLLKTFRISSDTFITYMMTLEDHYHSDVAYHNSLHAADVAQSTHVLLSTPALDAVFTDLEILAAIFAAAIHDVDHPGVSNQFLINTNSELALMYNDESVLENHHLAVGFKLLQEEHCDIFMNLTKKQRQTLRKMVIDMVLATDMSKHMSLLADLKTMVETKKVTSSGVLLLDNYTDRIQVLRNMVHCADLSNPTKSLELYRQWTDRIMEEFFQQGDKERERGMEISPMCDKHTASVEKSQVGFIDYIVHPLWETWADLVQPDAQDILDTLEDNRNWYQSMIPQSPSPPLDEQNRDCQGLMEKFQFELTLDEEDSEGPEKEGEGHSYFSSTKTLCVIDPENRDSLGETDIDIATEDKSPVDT
Method in brief: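 HEK293 ACTOne cells with CNG channel (1000/well), endogenous PDE4; membrane potential dye, compounds up to 22.9 uM final. Fluorescence Ex 535/Em 590; RO 20-1724 (100 uM final) as reference.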

SMILES | Potency [1] | Potency [2] | Potency [3] | Potency [4] | Potency [5] | Potency [6] | Potency [7] | Potency [8]
CCC/C=C(\CCC)C(NC(=O)c1cccs1)c1ccc(C(=O)OC)cc1 (stereo unspecified) | 5.01 µM (active) | inactive | 2 µM (active) | inactive | 0.794 µM (active) |  |  | 
C=C1C(=O)C=C2CN(C(=O)c3ccccc3)[C@@](Cc3ccc(F)cc3)(C(=O)OC)[C@@H]12 | 15.8 µM (active) | inactive | 3.98 µM (active) | inactive | 5.01 µM (active) | 7.94 µM (active) |  | 
c1ccc2c(c1)Cc1cc3cc4c(cc3nc1-2)OCO4 | 0.501 µM (active) | inactive | 3.98 µM (active) | inactive | 1.26 µM (active) | 1 µM (active) | 1.26 µM (active) | 
C[C@@H](C(=O)NCc1ccc(S(C)(=O)=O)cc1)[C@@H]1C[C@@]1(C)[C@@H](NC(=O)OCc1ccccc1)c1ccccc1 | 15.8 µM (active) | inactive |  | inactive | 1.26 µM (active) |  |  | inactive
CCC/C=C(\CCC)C(NS(=O)(=O)c1ccc(C(F)(F)F)cc1)c1ccc(-c2ccccc2)cc1 (stereo unspecified) | inactive | inactive |  | inactive | 7.94 µM (active) |  |  | inactive
COC(=O)[C@@]1(Cc2ccc(F)cc2)[C@H]2c3cc(C(=O)N4CCCC4)n(CCc4ccc(OC)c(Br)c4)c3C[C@H]2CN1C(=O)c1ccccc1 | 15.8 µM (active) | inactive | 3.16 µM (active) | inactive | 5.01 µM (active) | 2.51 µM (active) |  | 
CCCC[C@@H]1C[C@H]1C(NC(=O)c1cccs1)c1ccc(C(F)(F)F)cc1 (stereo partly specified) | 2 µM (active) | inactive | 1.58 µM (active) | inactive | inactive | 3.16 µM (active) |  | 
CCCC[C@@H]1C[C@H]1C(NC(=O)c1ccc(C(F)(F)F)cc1)c1ccc(C(=O)OC)cc1 (stereo partly specified) | 15.8 µM (active) | inactive |  | inactive |  |  |  | 
CC(C)c1cccc2cc3c(nc12)-c1cccc(=O)n1C3 | 0.501 µM (active) | inactive |  | inactive |  |  |  | 
CCCCc1c2ccccc2nc2[nH]c3ccccc3c12 | 0.2 µM (active) | inactive |  | inactive |  |  |  | 
COC(=O)c1ccc(C(NC(=O)c2ccco2)[C@]2(C)C[C@H]2C2CCCCC2)cc1 (stereo partly specified) | inactive | inactive |  | inactive |  | 7.94 µM (active) |  | 
COC(=O)[C@@]1(Cc2ccc(OC)cc2)[C@H]2c3cc(C(=O)N4CCCC4)n(CCn4cc([N+](=O)[O-])nc4C)c3C[C@H]2CN1C(=O)c1ccccc1 | inactive | inactive |  | inactive |  | 3.98 µM (active) |  | 
CC(C)(C)[Si](C)(C)c1c2c(nc3ccc(OCc4ccccc4)cc13)-c1cccc(=O)n1C2 | 5.01 µM (active) | inactive |  | inactive |  |  |  | 
CCC/C=C(\CCC)C(NC(=O)c1cccs1)c1ccc(C(F)(F)F)cc1 (stereo unspecified) | 3.16 µM (active) | inactive |  | inactive | 0.316 µM (active) | 2.51 µM (active) |  | 
COC(=O)[C@@]1(Cc2ccc(OC)cc2)[C@@H]2C(=CC(=O)[C@H]2CC(=O)C(=O)N2CCCC2)CN1C(=O)c1ccccc1 | inactive | inactive |  | inactive |  |  |  | 
CC(C)c1cccc2nc3c(c(C(C)(C)C)c12)Cn1c-3cccc1=O | 12.6 µM (active) | inactive |  | inactive |  |  |  | 
COC(=O)[C@@]1(Cc2ccc(OC)cc2)[C@@H]2[C@@H](CC(=O)[C@H]2CC(=O)C(=O)N2CCCC2)CN1C(=O)c1ccccc1 | inactive | inactive |  | inactive |  | 0.794 µM (active) |  | 
CC(C)(C)C(=O)NC(c1ccc(Cl)cc1)[C@]1(C)C[C@H]1C1CCCCC1 (stereo partly specified) | inactive | inactive |  | inactive |  |  |  | 
COC(=O)[C@@]1(Cc2ccc(F)cc2)[C@H]2c3cc(C(=O)N(C)C)n(Cc4ccc(C)c(F)c4F)c3C[C@H]2CN1C(=O)c1ccccc1 | inactive | inactive |  | inactive |  |  |  | 
CCCC/C=C/C(NC(=O)c1ccco1)c1ccccc1 (stereo unspecified) | 5.01 µM (active) | inactive |  | inactive |  |  |  | 
C[C@@H](C(=O)Nc1ccc2ccccc2c1)[C@@H]1C[C@@]1(C)[C@@H](N)c1ccccc1 | 15.8 µM (active) | inactive |  | inactive |  |  |  | 
CCC/C=C(\CCC)C(NC(=O)c1ccc(-c2ccccc2)cc1)c1ccc(C(=O)OC)cc1 (stereo unspecified) | 0.631 µM (active) | inactive |  | inactive |  |  |  | 
CCCC[C@@H]1C[C@H]1C(NC(=O)c1ccccc1)c1ccc(Cl)cc1 (stereo partly specified) | 1 µM (active) | inactive |  | inactive | 0.631 µM (active) | 3.98 µM (active) |  | 
CC[C@@]1(O)C(=O)COc2c1cc1n(c2=O)Cc2c-1nc1cccc(C(C)C)c1c2[Si](C)(C)C | 7.94 µM (active) | inactive |  | inactive |  |  |  | 
O=C(NCc1cc(F)cc2c1OCCO2)[C@H]1C[C@@H]1[C@H](NP(=O)(c1ccccc1)c1ccccc1)c1ccccc1 | 15.8 µM (active) | inactive |  | inactive |  |  |  | 

Source: PubChem BioAssay (NCATS)
